Most compounds without a hit are left out; they make up all but 2.2% or so of the library.
BaF3 parental: parental Ba/F3 cell viability inhibition, counter-screen for JAK2V617F inhibitor project, murine pro-B, CellTiter-Glo luminescence | AID 1486, 2009 | inhibition, % at 5.6 µM | actives 1.1% (n = 220,000) | CellTiter-Glo ATP luminescence;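 active = inhibition above a per-campaign cutoff, the mean inhibition of all tested compounds plus 3 SD, cut at about 27% in these data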;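 also: 0% = DMSO wells and 100% = JAK Inhibitor I control wells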
KLF5 inh: KLF5 expression inhibitors, primary screen, DLD-1 cells, luminescence. DLD-1 KLF5 promoter-luciferase reporter. actives 0.23% (n = 290,000). inhibition, % at 5 µM;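 active = inhibition above a per-plate limit of that plate's mean compound inhibition plus 3 SD, cut at about 60% in these data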;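 also: 0% = DMSO wells and 100% = LY294002 at 200 µM; higher means less KLF5 promoter-driven luciferase light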
aSyn 5UTR inh: MLPCN primary screen, SNCA 5' untranslated region. AID 1813, 2009. alpha-synuclein 5'UTR reporter, inhibitor activity. inhibition, % (tested at 7.5 µM). actives 0.82% (n = 300,000); in the data active = inhibition above about 60%;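 also: H4 neuroglioblastoma cells stably carrying SNCA 5'UTR luciferase fusion; 0% = DMSO wells and 100% = positive control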
APP 5UTR inh: inhibitors of APP translation via 5'UTR reporter, primary screen, APP 5'UTR luciferase, SH-SY5Y cells; inhibition, % at 2 µM; actives 0.82% (n = 190,000); SH-SY5Y APP 5'UTR-luciferase reporter, luminescence;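 active = inhibition above a set limit, derived from the sample mean plus 3 SD, cut at about 45% in these data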
Ba/F3 V617F tox: reduced viability of JAK2V617F-dependent Ba/F3 cells, primary screen, JAK2V617F inhibitor project, cell-based, Ba/F3 EpoR-JAK2V617F, luminescence; ATP luminescence; AID 1446, 2008; inhibition, % at 5.6 µM; actives 1.1% (n = 220,000);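 active = inhibition above the campaign mean plus 3 SD over all tested compounds, cut at about 24% in these data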;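 also: cytokine-independent growth of Ba/F3 cells driven by EpoR plus mutant JAK2; 0% = DMSO-treated cells and 100% = JAK inhibitor I control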
IEC-6 tox: cytotoxicity in IEC-6 intestinal epithelial cells, primary screen, cytotoxicity control for KLF5 inhibitor project, cell-based, luminescence. inhibition, % at 5 µM. actives 0.78% (n = 290,000). AID 1825, 2009. IEC-6 cytotoxicity, luminescence viability; in the data active = inhibition above about 22%;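 also: 0% = plate median of test compound wells and 100% = cytotoxic reference compound wells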
Active calls of the source: *.

For CC(C)CCN1C(=O)C2(OCCCO2)c2cc(Cl)ccc21 the results were KLF5 inh -23.7, aSyn 5UTR inh 10.7 and IEC-6 tox -4.5.
Screening COc1ccc(C(=O)/C=C/C(=O)N(CC(=O)NC2CCCCC2)Cc2ccccc2)c(O)c1 returned BaF3 parental 7.5, KLF5 inh -37.6, aSyn 5UTR inh 66.6*, APP 5UTR inh 72.7*, Ba/F3 V617F tox -2.3 and IEC-6 tox -5.2.
For COCCC(=O)N1CCC(Oc2ccc(C(=O)N3CCC(N(C)C)C3)cc2)CC1 (centres undefined) the results were KLF5 inh -3.6, aSyn 5UTR inh 14.0 and IEC-6 tox 1.8.
COc1ccc(OC)c(NC(=O)Nc2nnc(N3CCC(C)CC3)s2)c1 was read as BaF3 parental 9.8, KLF5 inh 0.2, aSyn 5UTR inh -7.7, APP 5UTR inh 47.7*, Ba/F3 V617F tox 3.3 and IEC-6 tox 1.0.
Cc1ccc(-n2nc(C)c3c2OC(N)=C(C#N)C3c2ccccc2F)cc1 (centres undefined) was read as BaF3 parental 7.5, KLF5 inh -23.8, aSyn 5UTR inh 9.6, APP 5UTR inh 47.2*, Ba/F3 V617F tox 3.4 and IEC-6 tox -2.3.
O=C1CCc2cc(S(=O)(=O)NCc3ccccc3Cl)cc3c2N1CC3 was read as aSyn 5UTR inh -10.3.
`CCCCOc1ccc(NC(=O)C(=O)NCCCn2ccnc2)cc1` gave BaF3 parental 4.1, KLF5 inh -11.7, aSyn 5UTR inh 66.1*, APP 5UTR inh 6.7, Ba/F3 V617F tox 0.1 and IEC-6 tox 3.1.
`COc1ccc(C2(NC(C)=O)CCN(Cc3cccnc3)CC2)cc1` gave KLF5 inh -15.3, aSyn 5UTR inh 1.7 and IEC-6 tox -0.6.
`COc1cccc(NC(=O)CSc2nc3ccccc3c(=O)n2CCCC(=O)NCC2CCCO2)c1` (centres undefined) gave KLF5 inh 4.0, aSyn 5UTR inh 15.3 and IEC-6 tox 10.0.
CC(C)c1c(C(=O)N/N=C/c2ccc3c(c2)OCO3)nnn1-c1nonc1N was read as KLF5 inh -40.3, aSyn 5UTR inh -33.7 and IEC-6 tox -1.1.
Screening CCOC(=O)c1c(C)[nH]c(C(=O)Nc2ccc(NC(C)=O)cc2)c1C returned BaF3 parental 8.1, KLF5 inh -13.1, aSyn 5UTR inh 89.5*, APP 5UTR inh 13.0, Ba/F3 V617F tox 3.8 and IEC-6 tox 3.7.
Screening Clc1ccc(Nc2ncnc3ccc(Br)cc23)cc1 returned BaF3 parental 11.5, KLF5 inh 8.4, aSyn 5UTR inh -29.9, APP 5UTR inh 9.9, Ba/F3 V617F tox 4.5 and IEC-6 tox 26.2*.
For CN1C(=CC=C2C=C(I)C(=O)C(I)=C2)C(C)(C)c2ccccc21 the results were BaF3 parental 32.9*, KLF5 inh 7.4, Ba/F3 V617F tox -1.3 and IEC-6 tox -6.6.
`COc1ccc2c(Cn3cnc4cc([N+](=O)[O-])ccc4c3=O)cc(=O)oc2c1` gave BaF3 parental -0.2, KLF5 inh 0.8, aSyn 5UTR inh 72.1*, Ba/F3 V617F tox -1.9 and IEC-6 tox -1.3.
For NC(=O)c1sc2nc3c(c(-c4ccco4)c2c1N)CCC3 the results were BaF3 parental 4.8, KLF5 inh 19.3, aSyn 5UTR inh 19.8, APP 5UTR inh 9.9, Ba/F3 V617F tox 3.7 and IEC-6 tox -17.6.
CC(C)=CCC/C(C)=C/CCC(C)NCCN1CCNCC1 (centres undefined) was read as BaF3 parental 15.9, KLF5 inh -19.0, aSyn 5UTR inh -21.9, APP 5UTR inh -6.0, Ba/F3 V617F tox 4.4 and IEC-6 tox 33.8*.
`CCC(O)C1CCN(C(=O)c2cc(COc3ccc(F)cc3F)on2)CC1` (centres undefined) gave KLF5 inh -31.2, aSyn 5UTR inh 1.9 and IEC-6 tox 9.2.
For O=C(N/N=C/c1cc(Br)c(O)c(Br)c1O)c1ccc2c(c1)OCCO2 the results were KLF5 inh -19.6, aSyn 5UTR inh 38.8 and IEC-6 tox 12.1.
`CCc1nnc(NC(=O)c2nc(Cl)ccc2Cl)s1` gave KLF5 inh -36.4, aSyn 5UTR inh 0.5 and IEC-6 tox -2.4.
For CCCOc1ccc(/C=N/Nc2cc(N3CCOCC3)ncn2)c(O)c1 the results were KLF5 inh 79.3*, aSyn 5UTR inh 3.1 and IEC-6 tox -2.1.
CN(C)C(=O)c1cc(C(=O)c2ccc(F)cc2C(F)(F)F)c[nH]1 was read as KLF5 inh -31.8, aSyn 5UTR inh -10.0 and IEC-6 tox -5.2.
`Fc1ccccc1Cn1c2[n+](c3ccc(C(F)(F)F)cc31)CCCCC2` gave BaF3 parental 32.6*, KLF5 inh -20.3, aSyn 5UTR inh 0.1, APP 5UTR inh -20.4, Ba/F3 V617F tox 14.7 and IEC-6 tox 1.1.
For COc1ccc2nc(NCc3ccccc3)[nH]c2c1 the results were BaF3 parental 6.0, KLF5 inh -43.4, aSyn 5UTR inh -80.0, APP 5UTR inh -17.5, Ba/F3 V617F tox 1.1 and IEC-6 tox 4.8.
`COC(=O)c1nn(-c2ccc(-c3ccccc3)cc2)cc1O` gave BaF3 parental 7.2, KLF5 inh -47.1, aSyn 5UTR inh 67.0*, APP 5UTR inh -156.3, Ba/F3 V617F tox 0.6 and IEC-6 tox 2.9.
Screening Cn1c(=O)c2c(nc(NCc3ccco3)n2C/C=C/c2ccccc2)n(C)c1=O returned aSyn 5UTR inh 90.4*.
For CCOC(=O)c1c(NC(=O)CSc2ncccn2)sc2c1CCN(Cc1ccccc1)C2 the results were BaF3 parental 39.4*, KLF5 inh 18.1, aSyn 5UTR inh -11.0, APP 5UTR inh 9.0, Ba/F3 V617F tox 4.9 and IEC-6 tox 4.1.
O=C(Nc1ccccc1C(=O)N1CCCCC1)c1ccc(Cl)cc1Cl was read as KLF5 inh -15.8, aSyn 5UTR inh -0.7 and IEC-6 tox 2.7.
Screening Cc1[nH]nc2c1C(c1ccccn1)N(c1ccc(Br)cc1)C2=O (centres undefined) returned BaF3 parental 95.5*, KLF5 inh -2.9, aSyn 5UTR inh -0.3, APP 5UTR inh 3.3, Ba/F3 V617F tox -1.7 and IEC-6 tox -0.9.
CCc1ccc(NC(=O)CSc2ccc(-c3ccccn3)nn2)cc1 was read as KLF5 inh -23.6, aSyn 5UTR inh 7.1 and IEC-6 tox 18.4.
`O=C(Nc1ccc(N2CCOCC2)cc1)c1ccc(Br)o1` gave KLF5 inh -87.1, aSyn 5UTR inh -40.2 and IEC-6 tox -3.3.
